Experimental data reported in the supplement of paper PMC10646978.
± gives the standard deviation.

Tests used:
Details in all cases: modulator concentration 10 µM
[1] = tested on: RAW-Dual (murine macrophage reporter line); assay: NF-kB reporter (SEAP) activity fold change vs agonist alone; higher = enhanced NF-kB activity
In short: (§1)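 Overnight stimulation with a PRR agonist followed pre-incubation for 1 hour at 37 °C with compound at 10 μM final. This was done in RAW-Dual murine macrophage reporter cells seeded at 50 000 per well in 384-well plates. NF-κB (SEAP, QUANTI-Blue absorbance at 620 nm) and IRF (Lucia luciferase, QUANTI-Luc luminescence) were read from the supernatant. Each reporter's fold change relative to the mean agonist-only control on the same plate was averaged over replicate plates.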

[2] = tested on: RAW-Dual (murine macrophage reporter line); assay: IRF reporter (Lucia luciferase) activity fold change vs agonist alone; higher = enhanced IRF activity
In short: as §1

[3] = tested on: RAW-Dual (murine macrophage reporter line); assay: viability score (confluency relative to resting cells, overnight) (fraction); higher = more viable, active = viable (0.7 or more)
In short: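 RAW-Dual macrophages in 384-well plates were exposed overnight to compound at 10 μM final. Confluency was imaged with IncuCyte, and two confluency masks were generated with IncuCyte software over all imaged wells. The viability score is confluency expressed relative to resting cells. Compounds were called viable if both masks exceeded 70% of resting cells.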

[4] = agonist: CpG ODN 1826 0.5 ug/mL

SMILES	NF-kB reporter [1, 4]	NF-kB reporter ([1]; agonist: LPS 0.1 ug/mL)	NF-kB reporter ([1]; agonist: MPLA […])	IRF reporter ([2]; agonist: 3'3'-cGAMP 10 ug/mL)	IRF reporter ([2]; agonist: LPS 0.1 ug/mL)	IRF reporter ([2]; agonist: MPLA […])	viability score [3]
NC(N)=NN=Cc1ccc(OS(=O)(=O)c2ccccc2)cc1	0.0965 ± 0.0075	0.954 ± 0.048	1.18 ± 0.14	0.929 ± 0.044	0.93 ± 0.058	1.04 ± 0.13	0.433 (inactive)
Cc1ccc(-c2nn(-c3ccccc3)cc2C=C(C#N)C(N)=O)o1	1.04 ± 0.26	0.991 ± 0.081	1 ± 0.081	1.01 ± 0.041	1.22 ± 0.2	1.12 ± 0.11	0.966 (active)
COc1ccccc1C1C(C(C)=O)=C(O)C(=O)N1CCN(C)C (configuration not stated)	0.967 ± 0.054	1.07 ± 0.072	0.947 ± 0.057	0.958 ± 0.032	1.48 ± 0.24	1.25 ± 0.12	0.988 (active)
CCN(CCO)CCCOc1ccc2c(Nc3cc(CC(=O)Nc4cccc(F)c4)n[nH]3)ncnc2c1	0.703 ± 0.17	0.902 ± 0.23	0.893 ± 0.098	0.982 ± 0.03	1.25 ± 0.25	1.18 ± 0.12	0.951 (active)
CC(C)(C)NCC(=O)Nc1ccc(S(N)(=O)=O)cc1	0.762 ± 0.061	0.821 ± 0.064	1.06 ± 0.091	1.02 ± 0.049	1.52 ± 0.098	1.7 ± 0.2	0.997 (active)
Cc1cccc(C(=O)N2CCCC(c3nnc(CC(C)(C)C)o3)C2)c1 (configuration not stated)	0.877 ± 0.037	0.942 ± 0.16	1.35 ± 0.08	0.924 ± 0.043	1.33 ± 0.3	1.36 ± 0.47	0.944 (active)
COC(=O)C1=C(C)NC(C)=C(C(=O)OCCN2CCN(C(c3ccccc3)c3ccccc3)CC2)C1c1cccc([N+](=O)[O-])c1.Cl.Cl (configuration not stated)	0.241 ± 0.082	0.588 ± 0.22	0.799 ± 0.051	0.132 ± 0.008	0.888 ± 0.27	1.32 ± 0.18	0.975 (active)
Cc1ccc(NC(Nc2ccc(C)cc2)=C(C(Cl)=C(Cl)Cl)[N+](=O)[O-])cc1	1.01 ± 0.17	0.881 ± 0.07	1.18 ± 0.36	0.264 ± 0.01	1.29 ± 0.14	1.33 ± 0.16	0.998 (active)
CNC(=O)[C@H](Cc1c[nH]c2ccccc12)NC(=O)[C@@H](CC(=O)NO)CC(C)C	1.1 ± 0.26	1.33 ± 0.074	1.07 ± 0.074	0.88 ± 0.035	1.07 ± 0.12	1.12 ± 0.12	0.995 (active)
CCC1(c2cnc[nH]2)Cc2ccccc2C1	0.746 ± 0.13	1.09 ± 0.17	0.862 ± 0.055	0.764 ± 0.21	1.33 ± 0.14	0.787 ± 0.11	0.876 (active)
COC(=O)[C@]12CCC(C)(C)C[C@H]1[C@H]1C(=O)C=C3[C@@]4(C)C=C(C#N)C(=O)C(C)(C)[C@@H]4CC[C@@]3(C)[C@]1(C)CC2	0.0752 ± 0.0037	0.294 ± 0.025	0.937 ± 0.086	0.0972 ± 0.012	0.571 ± 0.071	0.585 ± 0.14	0.246 (inactive)
CCOC(=O)c1c(N2C(=O)C3C4C=CC(O4)C3C2=O)sc2c1CCCC2 (configuration not stated)	0.87 ± 0.067	0.792 ± 0.11	0.77 ± 0.092	0.775 ± 0.038	0.962 ± 0.12	0.967 ± 0.18	0.934 (active)
CO[C@@]12[C@H](COC(N)=O)C3=C(C(=O)C(C)=C(N)C3=O)N1C[C@@H]1N[C@@H]12	2.4 ± 0.14	1.47 ± 0.1	2.16 ± 0.18	1.21 ± 0.069	1.42 ± 0.099	1.24 ± 0.24	0.644 (inactive)
CS(=O)(=O)N1C2CCC1CC(NC(=O)NC1CCCC1)C2 (configuration not stated)	1.01 ± 0.11	1.03 ± 0.12	0.88 ± 0.059	0.98 ± 0.093	1.21 ± 0.14	1.2 ± 0.26	1.01 (active)
COc1ccc(Br)cc1S(=O)(=O)NCc1ccccc1	1.23 ± 0.3	0.932 ± 0.054	1.06 ± 0.11	1.18 ± 0.046	1.19 ± 0.13	1.21 ± 0.16	0.928 (active)
CN1CCN(CC(=O)N2c3ccccc3C(=O)Nc3cccnc32)CC1.Cl.Cl	1.49 ± 0.35	1.03 ± 0.1	1.15 ± 0.077	0.96 ± 0.036	1.08 ± 0.12	1.06 ± 0.15	0.984 (active)
Cc1cc(C(O)CCNC(=O)COc2cccc3c2OC(C)(C)C3)c(C)o1 (configuration not stated)	1.04 ± 0.099	1.01 ± 0.15	1.01 ± 0.055	0.883 ± 0.038	0.992 ± 0.051	0.94 ± 0.13	1 (active)
Cc1c(C)n2c3c(=O)n(CC=Cc4ccccc4)c(=O)n(C)c3nc2n1CCOCCO	0.702 ± 0.046	1.16 ± 0.091	1.03 ± 0.17	0.98 ± 0.055	1.03 ± 0.063	1.09 ± 0.085	0.955 (active)
O=S(=O)(NCCOCc1ccccc1)c1ccccc1	1.13 ± 0.093	1.05 ± 0.076	1.04 ± 0.14	1.02 ± 0.068	1.19 ± 0.18	1.27 ± 0.21	0.966 (active)
CN(C)C=C1C(=O)N(c2nc3ccccc3s2)N=C1CSc1ccc(Cl)cc1	0.945 ± 0.078	1.02 ± 0.067	0.916 ± 0.058	0.843 ± 0.029	1.42 ± 0.12	1.15 ± 0.073	1.01 (active)
COCCCN1C(=O)C(=Cc2ccc(-c3ccc(Cl)cc3Cl)o2)SC1=S	0.954 ± 0.054	1.01 ± 0.082	0.96 ± 0.036	1.02 ± 0.052	1.01 ± 0.099	0.998 ± 0.25	1 (active)
CCCCOc1ccc(C(=O)Nc2cc(-c3nc4ccccc4o3)ccc2OC)cc1	1.08 ± 0.066	1.08 ± 0.089	0.965 ± 0.025	0.965 ± 0.042	1.06 ± 0.049	1.02 ± 0.098	1 (active)
CC(=O)O.NCc1ccc(S(N)(=O)=O)cc1	1 ± 0.1	1.01 ± 0.052	0.992 ± 0.058	0.914 ± 0.065	0.96 ± 0.12	1.02 ± 0.092	1.01 (active)
CCc1ccccc1Nc1nc(-c2sc(NC(C)=O)nc2C)cs1	0.65 ± 0.1	0.555 ± 0.052	0.582 ± 0.048	0.778 ± 0.028	1.3 ± 0.3	1.42 ± 0.26	0.536 (inactive)
Cc1cn(C2C=CC(CO)O2)c(=O)[nH]c1=O (configuration not stated)	1.02 ± 0.15	0.902 ± 0.27	0.981 ± 0.06	0.886 ± 0.041	1.04 ± 0.27	1.04 ± 0.2	0.984 (active)
NC(=O)c1cc(NC(=O)c2ccc(Cl)c(Cl)c2)cc(C(N)=O)c1	1.15 ± 0.073	1.04 ± 0.13	1.01 ± 0.048	0.88 ± 0.032	0.943 ± 0.048	0.964 ± 0.096	0.997 (active)
